High-throughput results as filed in PubChem BioAssay.
A selection: hits, their analogues and other compounds. The true share with any hit is near 2.3%.
CHRM1 antagonist = blocks human M1 muscarinic receptor | CHO-K1 hM1, Fluo-8 calcium fluorescence, ACh EC80 antagonist | P11229 | inhibition, % at 3 µM | actives 1.3% (n = 360,000);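 active means percent inhibition above its own plate's cutoff, namely the mean of that plate's compound wells plus 3 SD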;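 further: peak over basal fluorescence ratio during 140 s after agonist addition; 0% = ACh EC80 plus DMSO and 100% = DMSO alone without agonist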
Target sequence (P11229 whole entry, looked up): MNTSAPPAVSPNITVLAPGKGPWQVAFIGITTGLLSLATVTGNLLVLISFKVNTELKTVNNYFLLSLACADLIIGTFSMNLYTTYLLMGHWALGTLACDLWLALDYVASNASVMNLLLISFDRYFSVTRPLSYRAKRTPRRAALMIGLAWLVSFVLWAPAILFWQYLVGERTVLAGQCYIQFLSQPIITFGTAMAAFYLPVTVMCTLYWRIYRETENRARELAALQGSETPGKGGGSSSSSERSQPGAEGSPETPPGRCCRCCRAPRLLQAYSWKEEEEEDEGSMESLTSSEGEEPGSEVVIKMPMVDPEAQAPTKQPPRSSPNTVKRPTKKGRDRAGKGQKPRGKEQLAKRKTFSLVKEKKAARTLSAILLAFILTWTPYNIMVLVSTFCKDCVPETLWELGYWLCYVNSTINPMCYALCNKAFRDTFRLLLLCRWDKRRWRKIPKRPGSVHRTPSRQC
CHO-K1 Ca ag = counter-screen for M1 agonists: effect in parental CHO-K1 cells. Fluo-8 calcium fluorescence; scaled to maximal ATP response, vehicle zero. AID 602248. activation, % at 3 µM. actives 0.48% (n = 360,000); in the data active means activation above about 15%;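 further: untransfected CHO-K1 host cells lacking M1 receptor as counterscreen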
M1 PAM = potentiates human M1 receptor response to acetylcholine; CHO-K1 hM1, Fluo-8 calcium fluorescence, ACh EC20; 0% = ACh EC20, 100% = maximal ACh; activation, % at 3 µM; actives 0.088% (n = 360,000); in the data active means activation above about 19%, passing the limit was not always enough
CHRM1 agonist = activates human CHRM1 receptor; P11229; CHO-K1 hM1, Fluo-8 calcium fluorescence, agonist mode; 0% DMSO, 100% acetylcholine EC100; activation, % at 3 µM; actives 0.33% (n = 360,000); AID 588814;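 active means activation above the run's mean compound activation plus 3 SD, cut at about 16% in these data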;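 further: peak over basal fluorescence ratio within a 140 s kinetic read after compound addition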
CHO-K1 Ca antag = nonselective inhibitor or artifact in parental CHO-K1 cells; actives 0.6% (n = 360,000); inhibition, % at 3 µM; ATP-induced calcium, Fluo-8 fluorescence;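 active means inhibition above a per-plate cutoff, the plate's mean sample inhibition plus 3 SD, cut at about 24% in these data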;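 further: 0% = DMSO plus EC80 ATP and 100% = DMSO alone without ATP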
M1 PAM parental = nonselective activator or artifact in parental CHO-K1 calcium assay; ATP EC20, Fluo-8 calcium fluorescence; 0% at ATP EC20, 100% at ATP max; activation, % at 3 µM; actives 0.02% (n = 360,000); AID 602247;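 active means activation above the run cutoff, the mean activation of all test compounds plus 3 SD, cut at about 40% in these data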;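 further: peak over basal fluorescence ratio in a 140 s read after ATP addition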
* marks the source's active call; other numbers are inactive results.

SMILES	CHRM1 antagonist	CHO-K1 Ca ag	M1 PAM	CHRM1 agonist	CHO-K1 Ca antag	M1 PAM parental
Cc1noc(/C=C/c2ccco2)c1S(=O)(=O)N1CCC(C(=O)N2c3ccccc3CC2C)CC1 (configuration not stated)	15	0	-2	-2	26*	-9
COc1ccc(CNS(=O)(=O)c2c(C(=O)N3CCCCCC3)c(C)n(C)c2C)cc1	-16	0	4	-1	26*	3
CC(C)CCNC(=S)Nc1ccc(Br)cc1	17	11	-11	-4	12	-5
CC(=O)c1ccc(S(=O)(=O)N2CCN(CC(=O)Nc3ccccc3C(=O)NC3CC3)CC2)cc1	37*	3	-16	0	13	-17
CN1CCCC(OC(=O)c2ccc(C(C)(C)C)cc2)C1 (configuration not stated)	2	1	-4	-8	-5	7
CCOC(=O)Cc1csc(NC(=O)Nc2ccc(Cl)cc2)n1	32	18*	-11	7	16	-24
COC(=O)c1cnc(Nc2nc(C(N)Cc3ccc(OC)cc3)cs2)nc1C(F)(F)F (configuration not stated)	-4	4	3	4	-2	17
Cc1ccccc1NC(=O)NCCCN1CCN(C2CCCCC2)CC1	-10	0	-4	-2	-4	15
CC(=O)Nc1ccc(/C(C)=N/Nc2nc(Nc3cccc4ccccc34)nc(N3CCOCC3)n2)cc1	11	12	3	18*	10	11
COc1cccc(N=Nc2ccc(O)c3ncccc23)c1	40*	41*	-28	24*	35*	-6
Cc1ccc(N2C(=O)C3N=NN(CC(=O)N4N=C(c5ccccc5)CC4c4ccccc4)C3C2=O)cc1 (configuration not stated)	5	-1	0	-4	24*	-20
O=C1[C@@H](Oc2ccccc2)[C@@H](c2cnc3ccccc3c2)N1c1ccccc1	30*	1	-20	-10	-15	0
COc1ccccc1CNC(=O)C1CCC(=O)N(CCCc2ccccc2)C1 (configuration not stated)	-6	2	5	-3	32*	6
Cc1cccc(NC(=O)CCc2ccc(N3C(N)=NC(N)=NC3(C)C)cc2)c1	-10	0	1	-8	-15	16
CC(=O)c1cccc(NC(=O)c2ccc(S(=O)(=O)N3CCCC3)cc2)c1	25*	2	-15	-11	-6	-16
Cc1c(C(c2cc3c(cc2Br)OCO3)c2c(C)n(C)n(-c3ccccc3)c2=O)c(=O)n(-c2ccccc2)n1C	39*	0	-21	-8	-11	7
COc1cccc(CN(C)C(=O)c2cc(-c3cccs3)nc3ccccc23)c1	54*	6	-16	0	27*	5
N=c1oc2cc(O)ccc2cc1C(=O)Nc1ccc(Cl)cc1	-4	0	6	-3	-8	1
CCCNC(=O)C1(C)CCCN(C(=O)c2ccc3snnc3c2)C1 (configuration not stated)	1	0	1	-4	-10	5
COc1ccc(NC(=O)CN2CCN(c3ccc(Cl)cc3)CC2)c(OC)c1	-4	0	-1	-3	-21	42*
CC1CC(=O)C2=C(C1)Nc1ncnn1C2c1ccccc1 (configuration not stated)	6	0	11	-1	28*	-1
CNC(=O)C(=O)NCCc1ccc(Cl)cc1	-4	1	21*	-4	-6	13
O=C(COc1ccc2ccccc2c1)N1CCNCC1	-21	0	17	-3	-23	23
Nc1ccc(S(=O)(=O)N2CCc3ccccc32)cc1	-6	2	3	0	-13	21
Cc1ccc(Nc2ncnc(Cl)c2N)cc1	1	0	-3	0	13	-6
SMILES	CHRM1 antagonist	CHO-K1 Ca ag	M1 PAM	CHRM1 agonist	CHO-K1 Ca antag	M1 PAM parental
CCN(c1ccccc1)S(=O)(=O)c1ccc(C(=O)NC2CCN(Cc3ccccc3)CC2)cc1	66*	14	-30	7	20	-25
COc1cc(OC)c(C(=O)OCC(=O)N2CCN(S(=O)(=O)c3ccc(C)cc3C)CC2)cc1OC	-9	2	4	-6	-23	17
Cc1ccc(S(=O)(=O)N2CCc3ccccc3CC2)cc1	23	1	-14	-2	-1	-21
NNC(=O)c1nnn(-c2nonc2N)c1-c1cccs1	-29	1	22*	2	-20	9
CCC(NC(=O)CCl)c1ccc(C)cc1 (configuration not stated)	13	4	2	-4	7	-10
OC[C@@H]1CN(Cc2ccccc2)C[C@H](n2cnc3c(NC4CC4)ncnc32)O1	-25	0	14	2	-3	2
CCc1nc2c(OCc3ccc(Cl)cc3Cl)cccn2c1N(C)C(=O)CC(C)C	0	0	-9	-8	-7	13
COc1ccccc1N1CCN(CC(=O)Nc2ccccc2C(=O)NCCc2ccccc2)CC1	29*	4	-8	-1	6	19
CCOC(=O)Cn1cc(C#N)c(=O)[nH]c1=O	0	0	5	-3	-3	-3
Cc1c(Cl)cccc1NC(=S)N(CCCN1CCOCC1)Cc1cccs1	82*	1	-24	-9	-9	3
O=C(NCc1ccccc1)c1ccc(CN2CCOCC2)cc1	-5	0	8	-3	10	-5
O=C(NC1CC2CCCC(C1)N2C(=S)Nc1ccccc1Cl)C1CC1 (configuration not stated)	7	0	-12	-11	-14	7
Cc1cc(OCC(=O)Nc2ccc(S(=O)(=O)N3CCN(C)CC3)cc2)ccc1Br	14	18*	-11	1	5	-2
CCc1nc2ccc(C(=O)N3CCN(c4cccc(C(F)(F)F)c4)CC3)cc2nc1CC	47*	0	-23	-6	-17	18
CCOc1cc(/C=C(\C#N)C(=O)NCc2cccnc2)ccc1O	-6	9	12	-3	32*	-15
CC(=O)c1ccccc1OCCCN1CCCCC1	38*	0	-19	-5	-9	4
Cc1ccc(C(=O)NC(=S)NNC(=O)c2ccc([N+](=O)[O-])cc2)cc1	5	0	9	2	-9	16
